Laboratory results published in PubChem BioAssay AID2549 (National Center for Advancing Translational Sciences (NCATS), 2010).
Values joined by “and” are separate entries in the source; they are usually repeats but may differ in a detail not shown here. Identical values can stand only once. About 1,300 (0.54%) of roughly 240,000 compounds were called active. Another 1% or so got no clear call; they are omitted. The sample holds actives, similar compounds and a random draw of the others, so the mix is not that of the screen. The call rests on the fitted dose curve; in most records, active means well fitted inhibition curve with a large enough effect; inconclusive means small, poorly fitted or top-dose-only effect; inactive means flat fitted curve, though single readings scatter. More than one record can exist for a structure, and the calls need not agree.

Target: ATP-dependent DNA helicase Q1 (Homo sapiens) (UniProt P46063)
Experiment: qHTS Assay for Inhibitors of RecQ-Like Dna Helicase 1 (RECQ1); further: nearly all actives have a fitted effect of over 30% in size
Conditions: RECQ1 DNA unwinding, red fluorescence kinetic read; series mostly up to 57.3 µM
Text: Survival of cells and the faithful propagation of the genome depend on elaborate mechanisms of detecting and repairing DNA damage. Treatment of advanced cancer relies on radiation therapy or chemotherapy, which kill cancer cells by causing extensive DNA damage. It is often found, that cancer cells develop resistance to therapy through enhanced activity of DNA repair functions; this has led to an increased interest in developing drugs that interfere with DNA repair, which could sensitize cancer cells to conventional therapy.
This validation qHTS assay pertains to human RECQ1, which is important in resolving abnormal DNA structures formed during replication or homologous recombination. Shutting down the expression of RECQ1 leads to chromosomal instability and higher radiation sensitivity in cultured cells.
The validation assay was a fluorescence quenching based kinetic qHTS for RECQ1 Helicase DNA unwinding. The activity was measured as ATP-dependent separation of a 20-bp DNA duplex extended by 30-nt single-stranded tails (forked duplex). The forked DNA substrate was tagged with rhodamine fluorophore (carboxytetramethyl rhodamine, TAMRA) and BHQ-2 (Black Hole Quencher 2) dark quencher. Strand separation results in an increase in the fluorescence of TAMRA (excitation 525 nm, emission 598 nm). This substrate construct operates in a red-shifted region where very few compound library members have been noted to fluoresce (PubChem AIDs 593 and 594). An additional feature of the assay is the inclusion of 2.5 ug/ml poly (dIdC), to reduce interference by compounds such as DNA intercalators, a major source of false inhibitors.
Opher Gileadi, Structural Genomics Consortium, University of Oxford
Screening Center PI: Austin, C.P.
Screening Center: NIH Chemical Genomics Center [NCGC]
Three uL of reaction buffer (25 mM Tris-HCl (pH 8.0), 5 mM NaCl, 2 mM MgCl2, 1mM DTT, 0.01% Tween- 20, and 2.5 ug/ml poly(dI-dC), including enzyme (50 nM RECQ1T1), were dispensed into a 1536-well Greiner black assay plate via solenoid-valve based nanoliter dispensers. Compounds (23 nl each in columns 5-48) and control (23 nl each in column 2 as dose-response) were transferred via a Kalypsys pintool equipped with a 1536-pin array. The plates were incubated for 15 min at room temperature, and then 1 ul of substrates (200 nM DNA and 2 mM ATP, final concentrations) was added to start the reaction. The plate was transferred into a ViewLux high-throughput CCD imager where the reaction progress was measured in a discontinuous kinetic mode (two reads spaced 2 hours apart, with intermediate room temperature incubation of the covered assay plate) by using standard red-fluorescence optics (excitation filter 525 nm, emission filter 598 nm). Enzyme-free and vehicle (DMSO) controls were included for signal normalization.
Potency means the concentration at half of the fitted maximal effect.

Sequence of ATP-dependent DNA helicase Q1 (Homo sapiens) (P46063 whole entry, looked up): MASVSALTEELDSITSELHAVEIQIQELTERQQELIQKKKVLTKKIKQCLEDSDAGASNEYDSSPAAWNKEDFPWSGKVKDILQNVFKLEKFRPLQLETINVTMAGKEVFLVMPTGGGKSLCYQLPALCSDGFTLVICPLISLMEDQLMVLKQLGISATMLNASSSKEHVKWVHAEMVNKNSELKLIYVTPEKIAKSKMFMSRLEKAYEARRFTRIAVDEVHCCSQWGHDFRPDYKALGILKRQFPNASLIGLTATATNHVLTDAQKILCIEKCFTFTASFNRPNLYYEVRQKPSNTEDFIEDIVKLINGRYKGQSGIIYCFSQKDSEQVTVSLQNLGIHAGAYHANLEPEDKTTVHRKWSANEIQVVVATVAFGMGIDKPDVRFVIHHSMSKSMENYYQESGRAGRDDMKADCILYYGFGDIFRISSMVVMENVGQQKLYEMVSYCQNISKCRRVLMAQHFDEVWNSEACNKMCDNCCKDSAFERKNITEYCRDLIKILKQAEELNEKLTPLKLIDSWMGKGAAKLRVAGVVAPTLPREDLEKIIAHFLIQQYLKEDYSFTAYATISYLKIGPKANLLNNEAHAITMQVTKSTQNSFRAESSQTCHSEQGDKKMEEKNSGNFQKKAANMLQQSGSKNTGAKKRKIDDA

Potency, active:
O=C1CSC(=S)N1/N=C/c1ccc(O)c([N+](=O)[O-])c1 25.1 µM
CCCCOC(=O)c1ccc(NC(c2ccc(C)cc2)P(=O)(OC)OC)cc1 (centres undefined) 17.8 µM
Oc1cc(O)c2c(c1)OC(c1ccc(O)c(O)c1)C(O)C2 (centres undefined) 14.1 µM
CC(=O)Nc1ccc(Nc2c3ccccc3nc3ccccc23)cc1 14.1 µM
COc1cc(C(=O)NCc2nnc(SCC(=O)Nc3nc4ccc(C)cc4s3)o2)cc(OC)c1OC 39.8 µM
N#Cc1ccccc1CN1C(=O)S/C(=C/c2cccn2-c2cccc(C(=O)O)c2)C1=O 28.2 µM
Cc1ccccc1NC(=O)CN1C(=O)N/C(=C\c2cccn2-c2cccc(C(=O)O)c2)C1=O 14.1 µM
CC(=O)c1ccc(S(=O)(=O)N2CCN(C(=O)/C=C/c3ccc4ccccc4n3)CC2)cc1 25.1 µM
C[C@@H]1C(c2ccc(F)cc2)=NN(c2ccc(Br)cc2)[C@H]1C(=O)N1CCOC1=O 25.1 µM
COc1ccc(NC(=O)CSc2nc(NS(=O)(=O)c3ccc(C)cc3)cc(=O)[nH]2)cc1 35.5 µM
O=C1OCCN1C(=O)[C@H]1[C@H](c2ccc(Cl)cc2)C(c2cccc(Cl)c2)=NN1c1ccc(Br)cc1 25.1 µM
COc1ccc(Cl)cc1C(=O)NNC(=S)NC(=O)/C=C/c1ccco1 31.6 µM
CCOC(=O)CC1C(=O)NCCN1c1nc2c(C)cccn2c(=O)c1/C=C1\SC(=S)N(C(C)CC)C1=O (centres undefined) 35.5 µM
O=C(N/N=C/C=C/c1ccco1)c1cccs1 35.5 µM
O=C1c2ccccc2C(=O)N1Cc1cc(-c2ccccc2Cl)no1 31.6 µM
CC(C)C1N=C2c3ccccc3N=C(SCC(=O)c3ccc(O)c(O)c3)N2C1=O (centres undefined) 14.1 µM
O=C(NCc1ccccn1)c1ccc2nc(-c3ccco3)c(-c3ccco3)nc2c1 15.8 µM
Oc1ccc(N=Cc2sc3ccccc3c2Cl)cc1 8.91 µM

Potency, inactive and 35.5 µM (active):
O=C1C(c2[nH]c3ccccc3c2O)=Nc2ccccc21

Potency, inactive:
CCCC(=O)Nc1c(O)c2ccccc2[nH]c1=O
Cc1c(-c2cccc(Cl)c2)nc2ccccc2c1C(=O)OCC(=O)N(C)C1CCS(=O)(=O)C1 (centres undefined)
COc1ccc(NC(=O)COc2ccc(C(=O)OCC(=O)N(C)C3CCS(=O)(=O)C3)cc2OC)cc1 (centres undefined)
Cc1cc(=O)[nH]c(SCC(N)=O)c1C#N
COC(=O)c1ccc(C(NC(=O)OCc2ccccc2)/C(F)=C/[C@@H](C)C(=O)O)cc1 (some centres undefined)
Nc1nc(SCc2ccccc2Cl)n[nH]1
COc1ccc(CCNC(=O)CSc2nnc(CNC(=O)c3cccs3)o2)cc1OC
O=C1OCCN1C(=O)[C@H]1[C@H](c2ccc(F)cc2)C(c2ccccc2)=NN1c1ccc(Br)cc1
O=C(O)c1cccc(N2C(=O)Nc3ccccc3N2O)c1
CC(C)=CCC[C@]1(C)[C@@H](CC=C(C)C)C[C@@]2(CC=C(C)C)C(=O)[C@]1(C(=O)C(C)C)C(=O)C(CC=C(C)C)=C2O
CC(C)=CCN1CCC2(CCc3ccccc32)CC1
COc1ccc(OC)c(C(=O)c2ccc(C(=O)N3CCN(Cc4csc(C)n4)CC3)cc2)c1
Cc1cc(C)c(OCC(=O)N/N=C/c2ccco2)c(C)c1
O=C1C[C@@H](c2ccc3ccccc3c2)N1S(=O)(=O)c1ccccc1[N+](=O)[O-]
C=CCOC(=O)C(=C)C
CCOC(=O)C1=NOC(Cn2cc(C(C)=O)c(=O)[nH]c2=O)C1 (centres undefined)
COc1ccc(Br)cc1C1C2C=CCC(C)C2C(=O)N1Cc1ccccc1 (centres undefined)
C=C1/C(=C\C=C2\CCCC3(C)C2CCC3C(C)/C=C/C(O)C2CC2)CC(O)CC1O (centres undefined)
O=C(NCc1ccccn1)c1cc(Br)ccc1Cl
CC(C)C(NS(=O)(=O)c1ccc(-c2ccc(Br)cc2)cc1)C(=O)O (centres undefined)
CCN1C(=O)c2cccc3c(N)ccc1c23
O=c1ccn([C@@H]2O[C@H](COP(=O)(O)OP(=O)(O)OP(=O)(O)O)[C@@H](O)[C@H]2O)c(=O)[nH]1
O=S(O)S(=O)(=O)O
O=C(Nc1cc(C(=O)Nc2ccc(S(=O)(=O)O)cc2)cc(C(=O)Nc2ccc(S(=O)(=O)O)cc2)c1)Nc1cc(C(=O)Nc2ccc(S(=O)(=O)O)cc2)cc(C(=O)Nc2ccc(S(=O)(=O)O)cc2)c1
Cc1ccc(C)c(SCc2nc3sc(C(=O)O)c(C)c3c(=O)[nH]2)c1
COc1ccc(CN2CCC(=O)c3ccccc3S2(=O)=O)cc1
Cc1ccc(SCC(CC(C)C)N2CCN(CCc3ccccc3)CCC2=O)cc1 (centres undefined)
Cc1ccc(CNC(=O)C2(C(F)(F)F)C/C(=C\CCO)CCCO2)o1 (centres undefined)
O=[N+]([O-])c1cc(S(=O)(=O)Nc2cccc(Cl)c2)ccc1N=Nc1c(O)[nH]c2ccccc12
CC[C@H](C)[C@H](NC(=O)[C@@H](N)CCC(=O)O)C(=O)N[C@@H](CC(C)C)C(=O)N[C@@H](CC(=O)O)C(=O)N[C@H](C(=O)N1CCC[C@H]1C(=O)N[C@@H](CO)C(=O)N[C@H](C(=O)O)[C@@H](C)O)C(C)C
CCC1(CC)C(=O)C2=C3C1[C@H](C(=O)OC)C=C(C(=O)OC)C[C@H]3[C@H]1C(=O)N(Cc3ccccc3)C(=O)[C@H]1[C@H]2C (some centres undefined)
COc1ccc(-c2ccc(OC)c(C3C4C=CCC(C)C4C(=O)N3Cc3ccccc3)c2)cc1C (centres undefined)
CCS(=O)(=O)C1=NSC2=NC(=O)/C(=C\c3cc(C)n(-c4cccc(OC)c4)c3C)C(=N)N21
C=C1CCN(Cc2ccc(OC)cc2)S(=O)(=O)c2ccccc21
COC(=O)c1ccc([C@@H](O)[C@H](C)C(=O)CC(=O)OC(C)(C)C)cc1
CC(C)c1cnc(NC(=O)Cc2ccccc2)s1
C=CCNC(=O)CSc1nc2scc(-c3ccco3)c2c(=O)n1CC=C
O=C(CSc1ncn[nH]1)NCc1ccc2c(c1)OCO2
CCOC(=O)c1ccc[n+](CC(=O)Nc2ccccc2OC(F)F)c1
CCCOc1ccc(NC(=O)CC2C(=O)N(C)C(=S)N2Cc2ccc3c(c2)OCO3)cc1 (centres undefined)
CC(C)C(=O)Nc1c(O)c2ccccc2[nH]c1=O
O=c1cc(-c2ccc(O)cc2)oc2c([C@@H]3O[C@H](CO)[C@@H](O)[C@H](O)[C@H]3O)c(O)cc(O)c12
COc1cc(OC)c2c(C)cc(=O)oc2c1C(CCN1CCCCC1)c1ccc(N(C)C)cc1 (centres undefined)
C=C1CCN(C(CC(C)C)C(=O)N2CCOCC2)S(=O)(=O)c2ccccc21 (centres undefined)
CCOc1ccc(/C=C2\SC(=S)N(NC(=O)c3ccncc3)C2=O)cc1OC
COc1ccc(CCCOC(Cn2ccnc2)c2ccc(OC)cc2)cc1 (centres undefined)
O=C(NNC(=O)c1cc2c(s1)CCCC2)c1ccccc1
COc1ccc(Cl)cc1NC(=O)Cn1nc(-c2ccc(C)cc2)n(C)c1=S
Cc1cc(/C=N/NC(=O)c2cccnc2)c(C)n1CC(C)C
CCCN1CCC(=O)N(C(CSc2ccc(OC)cc2)Cc2ccccc2)CC1 (centres undefined)
COC(=O)C(CC(C)C)NS(=O)(=O)c1cc(Br)ccc1Br (centres undefined)
Cc1cc(=O)[nH]c(SCC(=O)Nc2ccc(Br)cc2)n1
O=C(Nc1ccc(Cl)cc1)Nc1nnc(/C=C/c2ccccc2)s1
CNC(=O)[C@]1(C(F)(F)F)C[C@H](CCc2ccccc2)CCCO1
Cc1c(Cl)cccc1NC(=O)CC1SC(=NCC2CCCO2)NC1=O (centres undefined)
O=c1cc(CCl)nc2scc(-c3ccccc3)n12
COc1ccc(C2=Nn3c(nnc3-c3ccccc3O)SC2)cc1
NS(=O)(=O)c1ccc(NC(=O)COC(=O)CCc2c[nH]c3ccccc23)cc1
CCCCCOC(=O)NCCOC(=O)Nc1ccc(C(=O)OCC)cc1
O=C1c2ccccc2C(=O)N1CCCc1nc(-c2ccccc2)no1
NC(N)=N/N=C/c1ccc(Cl)c([N+](=O)[O-])c1
CCc1nnc(NC(=O)c2cccc(S(=O)(=O)N(C)c3ccc(OC)cc3)c2)s1
O=C(Nc1nnc(SCc2ccccc2)s1)c1ccco1
c1ccc(C2CNCc3c2ccc2ccccc32)cc1 (centres undefined)
CCN(CC)/[N+]([O-])=N/Oc1cc(O/[N+]([O-])=N/N2CCCC2CO)c([N+](=O)[O-])cc1[N+](=O)[O-] (centres undefined)
C=C1CCN(C(CC(C)C)C(=O)NCc2cc(OC)c(OC)c(OC)c2)S(=O)(=O)c2ccccc21 (centres undefined)
Cc1noc(C)c1-c1ccc2ncnc(NC(C)c3ccco3)c2c1 (centres undefined)
CC(O)[C@@H](N)C(=O)O (some centres undefined)
COc1ccc2c(=O)cc(-c3ccccc3)oc2c1O
NC(=O)c1sc(-c2ccsc2)cc1N
O=C1N/C(=C/c2cccn2-c2ccccc2)C(=O)N1c1cccc(Cl)c1
O=C1c2cccc(OCC(=O)N3N=C(c4cccs4)CC3c3ccc(F)cc3)c2CCN1Cc1ccccc1 (centres undefined)
C=CCCN(C(Cc1ccccc1)C(=O)OC)S(=O)(=O)c1cc(Br)ccc1Br (centres undefined)
CCN=C1SC(CC(=O)Nc2ccc(C)cc2)C(=O)N1CC (centres undefined)
CC(C)(C)[C@H]1C=C(C(=O)NCc2ccccc2)O[C@@H](OCc2ccc(CO)cc2)C1
CC(C)(C)c1cc(C(=O)N/N=C/c2ccc([N+](=O)[O-])s2)n[nH]1
COc1cccc(-c2cc(=O)c3cc(NC(=O)c4ccc(C)cc4)ccc3[nH]2)c1
Oc1ccc(N=Cc2c(O)ccc3ccccc23)cc1
CC1CCCC(NC(=O)COC(=O)[C@@H]2CC(O)CN2S(=O)(=O)c2ccc3c(c2)OCCO3)C1C (some centres undefined)

outcome, inactive:
CC(=O)OCC1OC(C#Cc2ccccc2Cl)C=CC1OC(C)=O (centres undefined) inactive [at 11.5 µM]
